Records with an inconclusive call do not appear. A number with no mark means an inactive call. Calls of active or inactive are those of the source. The call rests on the fitted dose curve; in most records, active means well fitted cell-killing curve with a large enough effect; inconclusive means small, poorly fitted or top-dose-only effect, or effect the other way; inactive means no such curve, though single readings can be large or run the other way.
On the % scale 0 is the no-effect control and ±100 the full control effect; potency means the concentration at half of the fitted maximal effect.

This test concerns C33A. As to the kind of experiment: Confirmatory qHTS for gynecologic anti-cancer compounds from libraries of approved drugs and bioactive compounds. Further: nearly all actives have a fitted effect of over 55% in size. To be noted: gynecologic cancer cell panel viability, ATPlite luminescence, 48 h; series mostly up to 57.6 µM; activity change, negative = viability loss: at the top concentration. Put shortly:
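1,000 cells/well; 16 h pre-incubation 37 C, 5% CO2; pin-transferred cpd in DMSO, 11 conc (1:3), 57.5 uM–0.977 nM; 48 h; ATPlite, 15 min RT; luminescence → IC50.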
A general note: Quantitative high-throughput screening tests each substance at several concentrations.
Take `C=CC(=O)Nc1cc2c(Nc3ccc(F)c(Cl)c3)ncnc2cc1OCCCN1CCOCC1`: the Potency was 24.3 µM (active).

Consider `CC(C)c1nn(-c2c(Cl)cccc2Cl)c2nc(Cc3ccc(OCCO)cc3)[nH]c(=O)c12`, for which the Potency was 0.0968 µM (active).

Take `O=c1[nH]c(=O)n([C@H]2C[C@H](O)[C@@H](CO)O2)cc1F`: the Potency is 2.17 µM (active).

In the case of `CC(C)n1nc(-c2cc3cc(O)ccc3[nH]2)c2c(N)ncnc21`, the Potency was 3.06 µM (active).

With `OC[C@H]1O[C@@H](n2cnc3c(=S)nc[nH]c32)[C@H](O)[C@@H]1O`, the Potency was 10.9 µM (active).

Turning to `COc1ccc(OC)c(-c2nnc3ccc(-c4ccc(OC)c(O[C@@H]5CCOC5)c4)nn23)c1`, the “activity change, negative = viability loss” value is -2.95%.

As to `COc1cc(N2CCC(N3CCN(C)CC3)CC2)ccc1Nc1ncc(Cl)c(Nc2ccccc2S(=O)(=O)C(C)C)n1`, the Potency was 27.3 µM (active).

On to `Oc1cn2c(n1)Nc1ccc(Cl)c(Cl)c1C2`, for which the “activity change, negative = viability loss” value is -2.44% [at 19.5 µM].

With `Cc1cc(C2CCCCC2)n(O)c(=O)c1`, the Potency is 7.03 µM (active).

Turning to `CNc1nc(Nc2ccc(C(=O)N3CCOCC3)cc2OC)ncc1Cl`, the “activity change, negative = viability loss” value was 1.31%.

Take `CN1C(=O)C(Cc2c[nH]c3ccccc23)NC1=S` (stereo not drawn): the “activity change, negative = viability loss” value was 12.4% [at 19.5 µM].

Consider `CN(C)CC/C=C1\c2ccccc2COc2ccccc21`, for which the “activity change, negative = viability loss” value is 8.58%.

As to `Cn1cnc2c(F)c(Nc3ccc(Br)cc3F)c(C(=O)NOCCO)cc21`, the “activity change, negative = viability loss” value was -21.1%.

Regarding `CC(C)(C(=O)NCC(F)(F)C(F)(F)F)C(=O)NC1C(=O)Nc2ccccc2-c2ccccc21` (stereo not drawn), the “activity change, negative = viability loss” value was -11%.

Turning to `CC(C)Nc1cc(-c2c[nH]c(C(=O)N[C@H](CO)c3cccc(Cl)c3)c2)c(Cl)cn1`, the “activity change, negative = viability loss” value is -12.1%.

With `CC(C)[C@@H](CS(=O)(=O)C(C)C)N1C(=O)[C@@](C)(CC(=O)O)C[C@H](c2cccc(Cl)c2)[C@H]1c1ccc(Cl)cc1`, the “activity change, negative = viability loss” value is 0.0552%.

Turning to `CN(C)c1ccc(-c2nc3ncc(Cl)c(N4CCN(CC(=O)Nc5nccs5)CC4)c3[nH]2)cc1`, the “activity change, negative = viability loss” value was -12.9% [at 19.5 µM].

Regarding `NC1(c2ccc(-c3nc4ccn5c(=O)[nH]nc5c4cc3-c3ccccc3)cc2)CCC1`, the “activity change, negative = viability loss” value was 11%.

Consider `CN(NC(=O)CC(=O)NN(C)C(=S)c1ccccc1)C(=S)c1ccccc1`, for which the Potency was 0.0273 µM (active).

Regarding `OCc1ccc(-c2ccc(-c3ccc(CO)s3)o2)s1`, the “activity change, negative = viability loss” value is -12.9% [at 19.5 µM].

Consider `Cc1cc(SCc2sc(-c3ccc(C(F)(F)F)cc3)nc2C)ccc1OCC(=O)O`, for which the “activity change, negative = viability loss” value is -0.815%.

In the case of `Cc1cnc(Nc2ccc(OCCN3CCCC3)cc2)nc1Nc1cccc(S(=O)(=O)NC(C)(C)C)c1`, the “activity change, negative = viability loss” value is -25.9%.

In the case of `CCN(CC)CCCC(C)Nc1ccnc2cc(Cl)ccc12` (stereo not drawn), the “activity change, negative = viability loss” value was 7.04% [at 19.5 µM].

As to `CCN(CC)CCCC(C)Nc1c2ccc(Cl)cc2nc2ccc(OC)cc12` (stereo not drawn), the Potency was 24.3 µM (active).

With `CC(Oc1cc(-n2cnc3ccc(CN4CCN(C)CC4)cc32)sc1C(N)=O)c1ccccc1C(F)(F)F` (stereo not drawn), the Potency was 5.44 µM (active).

Take `CN(C)CCC(CSc1ccccc1)Nc1ccc(S(=O)(=O)NC(=O)c2ccc(N3CCN(Cc4ccccc4-c4ccc(Cl)cc4)CC3)cc2)cc1[N+](=O)[O-]` (stereo not drawn): the “activity change, negative = viability loss” value was 5.88%.

For `NS(=O)(=O)c1ccc(Nc2nc(OCC3CCCCC3)c3[nH]cnc3n2)cc1`, the “activity change, negative = viability loss” value is 15.5%.

On to `O=C(Nc1cn[nH]c1-c1nc2ccc(CN3CCOCC3)cc2[nH]1)NC1CC1`, for which the Potency was 13.7 µM (active).

In the case of `CCc1nc(C(N)=O)c(Nc2ccc(N3CCC(N4CCN(C)CC4)CC3)c(OC)c2)nc1NC1CCOCC1`, the “activity change, negative = viability loss” value is -16.8% [at 45.6 µM].

`CC1=C(/C=C/C(C)=C/C=C/C(C)=C/C(=O)Nc2ccc(O)cc2)C(C)(C)CCC1`: the Potency is 3.85 µM (active).

Take `CN(C)/N=N/c1nc[nH]c1C(N)=O`: the “activity change, negative = viability loss” value is 0.0357%.

As to `CO[C@@]12[C@H](COC(N)=O)C3=C(C(=O)C(C)=C(N)C3=O)N1C[C@@H]1N[C@@H]12`, the “activity change, negative = viability loss” value is -5.23%.

On to `COc1c(C)c2c(c(O)c1C/C=C(\C)CCC(=O)OCCN1CCOCC1)C(=O)OC2`, for which the Potency was 2.73 µM (active).

The record behind these values is PubChem BioAssay AID1345085 (National Center for Advancing Translational Sciences (NCATS), 2018).
